Bioassay records deposited in PubChem BioAssay by National Center for Advancing Translational Sciences (NCATS).
Luc counter – Kinase-Glo luciferase inhibition (counter-screen) | Q27757 | Potency, µM (highest dose often 38.3 µM), for inactives: at the top dose activity change, negative = inhibition, most hits filed as inhibitors | hit rate 0.28% among 200,000 | Kinase-Glo luciferase, ATP luminescence, 8 min; also: % is scaled to controls: 0 for no effect and ±100 for the full control effect; nearly all actives have a fitted effect of over 60% in size
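Compounds were added to a substrate mix at pH 7.2 (50 mM imidazole, 10 uM ATP, within the enzyme's linear range), followed by Kinase-Glo detection reagent; luminescence was measured after 8 minutes at ambient temperature.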
HTT ATP protect – cytoprotection in Huntington HTT-Q103 PC12 cell model; Potency, µM (top dose mostly 56.4 µM), without a hit: cytoprotection (ATP increase), actives largely listed as activators; PC12 HTT-Q103 induced, cytoprotection, ATP luminescence, 40 h; AID 1471; hit rate 0.14% among 230,000; also: % of control where 0% means no effect; nearly all actives have a fitted effect of over 45% in size
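Huntington model: PC12 line, ecdysone-inducible HTTQ103 exon1–GFP, tebufenozide 100 nM. Test articles in a dose series. Endpoint luminescence from cellular ATP.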
LMNA splice mod – changes lamin A minigene splicing in HeLa cells; AID 1487; HeLa LMNA splicing GFP/RFP minigene ratio, 48 h; hit rate 0.01% among 200,000; Potency, µM (highest dose often 46.1 µM), without a hit: at the top dose ratio change, negative = inhibition, actives largely listed as inhibitors; active = well fitted inhibition curve with a large enough effect in the signal ratio, with a control signal flat, not every such curve was filed as active; inconclusive = small, poorly fitted or top-dose-only effect, or effect the other way, or a change in a side signal; the % refers to the signal ratio; also: % is scaled to controls: 0 for no effect and ±100 for the full control effect
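Read-out is the ratio of GFP to DsRed2 object intensity, acquired by 488 nm laser-scanning cytometry on HeLa lamin A-EGFP minigene reporter cells. Compound incubation 48 hrs at 37 °C in Opti-MEM with 2% FBS; DMSO 0.5% final.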
ALDH1A1 inh – blocks purified human ALDH1A1 activity. Potency, µM (top dose mostly 75.3 µM), for the others: at the highest dose activity, negative = inhibition, most hits filed as inhibitors. P00352. hit rate 7.3% among 220,000. Purified ALDH1A1, NADH fluorescence, propionaldehyde substrate; active = well fitted inhibition curve with a large enough effect, not every such curve was filed as active; inconclusive = small, poorly fitted or top-dose-only effect, or another doubt; inactive = no such curve, though single readings can be large or run the other way;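 also: plate controls were no enzyme wells and a reference inhibitor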
Target sequence (P00352 whole entry, looked up): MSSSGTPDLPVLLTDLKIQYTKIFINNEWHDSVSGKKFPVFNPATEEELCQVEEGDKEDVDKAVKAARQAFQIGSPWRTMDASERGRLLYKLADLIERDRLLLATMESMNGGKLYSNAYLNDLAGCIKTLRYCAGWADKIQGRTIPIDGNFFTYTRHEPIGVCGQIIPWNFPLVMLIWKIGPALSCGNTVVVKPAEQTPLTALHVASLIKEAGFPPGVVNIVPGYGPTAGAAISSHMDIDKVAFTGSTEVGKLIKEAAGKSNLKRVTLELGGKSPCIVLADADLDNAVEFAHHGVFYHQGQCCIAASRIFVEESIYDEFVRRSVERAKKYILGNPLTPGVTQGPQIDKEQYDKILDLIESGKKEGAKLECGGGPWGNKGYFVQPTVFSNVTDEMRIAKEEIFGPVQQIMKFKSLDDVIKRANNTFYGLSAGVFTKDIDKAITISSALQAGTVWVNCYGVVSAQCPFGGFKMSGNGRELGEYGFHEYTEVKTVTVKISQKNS
HttQ103 aggreg – mutant huntingtin aggregation inhibition; PC12 HttQ103-GFP aggregates, Acumen cytometry, 40 h; hit rate 1.1% among 220,000; Potency, µM (highest dose often 46.1 µM), inactives show at the top dose activity change, negative = inhibition, usual class: inhibitors; also: % is scaled to controls: 0 for no effect and ±100 for the full control effect; nearly all actives have a fitted effect of over 60% in size
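Inducible Q103 Huntingtin exon 1–GFP PC12 line, 1500 cells/well in phenol red free DMEM with 5% equine and 5% calf serum. Tebufenozide 100 nM induced expression; compounds titrated; aggregates quantified by cytometry.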
HPGD block – inhibitors of human 15-hydroxyprostaglandin dehydrogenase (HPGD); purified HPGD, NADH fluorescence kinetic, PGE2 substrate; Potency, µM, without a hit: top-dose activity change, negative = inhibition, most hits filed as inhibitors; hit rate 4.3% among 150,000; active = well fitted inhibition curve with a large enough effect, not every such curve was filed as active; inconclusive = small, poorly fitted or top-dose-only effect, or another doubt; inactive = no such curve, though single readings can be large or run the other way; also: % is scaled to controls: 0 for no effect and ±100 for the full control effect
Target sequence (P15428 whole entry, looked up): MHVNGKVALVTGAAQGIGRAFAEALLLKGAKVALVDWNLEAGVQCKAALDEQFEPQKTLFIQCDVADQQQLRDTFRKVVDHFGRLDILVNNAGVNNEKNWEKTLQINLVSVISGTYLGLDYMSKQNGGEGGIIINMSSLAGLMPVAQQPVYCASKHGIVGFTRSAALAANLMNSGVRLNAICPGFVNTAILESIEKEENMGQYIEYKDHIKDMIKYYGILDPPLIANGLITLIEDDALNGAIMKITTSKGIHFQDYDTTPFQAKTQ
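NADH formation kinetics: reaction with 30 uM PGE2 and 1 mM NAD+ (final), 20 nM enzyme, Tris-HCl pH 8 with Tween 20, after 15 min compound preincubation at room temperature. Fluorescence change, last versus first of five reads.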
The depositor's hits bear a star; ? = inconclusive; . = not tested or not shown; [ ] = dose if it differs, or a comment. Hits are enriched below; roughly 9% of the tested compounds scored in any of these assays. Unless noted, calls follow the shape of the dose curve; as a rule, active = well fitted curve in the direction sought with a large enough effect; inconclusive = small, poorly fitted or top-dose-only effect, or another doubt; inactive = no such curve, though single readings can be large; an effect the other way counts as inactive or inconclusive. Potency is read from the fitted curve at half-maximal effect.

SMILES | Luc counter | HTT ATP protect | LMNA splice mod | ALDH1A1 inh | HttQ103 aggreg | HPGD block
COCCn1c(Sc2ccc(C)cc2)nc2c1c(=O)[nH]c(=O)n2C | -2% | -11%[0.074 µM] | 11% | 13µM* | 3% | -23%
Cc1ccc(NC(=O)Cc2ccccc2)c(C)c1 | 0% | -22%[1.9 µM] | 3%[9.22 µM] | -4% | 2%[9.22 µM] | .
CC(=O)c1cccc(NC(=O)c2ccco2)c1 | -8% | 3% | ? | -1% | 4% | -3%
CC1Cc2ccccc2N1C(=O)COC(=O)CNC(=O)c1ccc(Br)o1 (configuration not stated) | 2% | 15% | -9% | 28µM* | 6% | -12%
C=CCNc1nc2c(c(=O)n(C)c(=O)n2C)n1CCCCCC | 0% | -42%[10 µM] | ? | 3% | ? | -15%
COc1ccccc1NC(=O)COc1ccccc1C(=O)c1cnn(-c2ccccc2)c1 | -2% | -11%[10 µM] | ? | -7% | -17% | -26%
N#C/C(=C\c1cccs1)C(=O)c1ccccc1Cl | . | 4%[10 µM] | . | 22µM* | -1%[9.22 µM] | .
CCOc1cc(/C=C2/C(=O)N(c3ccccc3)N=C2C)ccc1OC(=O)c1cccs1 | -3% | -5% | 2% | ? | 20% | 20µM*
COc1cc2ccccc2cc1C(=O)Nc1ccc(Cc2ccncc2)cc1 | -1% | -77% | ? | ? | 10µM* | -30%
CCOCCc1nnc(NC(=O)CN2C(=O)c3ccccc3C2=O)s1 | -1% | -7%[0.074 µM] | -1% | 1% | -6% | -10%
CN1CCN(C(=O)c2ccc3c(=O)n(Cc4ccco4)c(=S)[nH]c3c2)CC1 | 1% | -17% | 8% | ? | 14%[9.22 µM] | -13%
CC1=C(C(=O)N2CCOCC2)C(c2ccc(C)cc2)NC(=S)N1 (configuration not stated) | . | 18%[10 µM] | -10% | 18µM* | 6% | .
CCN1C(=O)C(Cc2nc3ccccc3c(=O)n2C)c2ccccc21 (configuration not stated) | -2% | 0% | 8% | ? | 5% | -4%
COC(=O)c1ccc(C2NC(=O)c3c(sc(C)c3C)N2)cc1 (configuration not stated) | . | 0%[10 µM] | . | 24µM* | 0%[9.22 µM] | .
Cc1cc(C(=O)CCl)c(C)n1CCc1ccccc1 | 2% | 9%[10 µM] | ? | 0.032µM* | -23% | .
CCOc1ccccc1N/C=C/C(=O)C(C)(C)C | -1% | -15% | -1% | -5% | 13% | -19%
C/C(Cl)=C/Cn1c(SCc2ccc(Cl)cc2)nc2c1c(=O)[nH]c(=O)n2C | -1% | -1% | 11% | ? | ? | -5%
CCCCn1c(SCc2ccc(Cl)cc2)nc2c1c(=O)[nH]c(=O)n2C | -3% | 0%[10 µM] | 20% | 28µM* | -13% | ?
O=c1[nH]cnc2c1C1(CCCC1)Cc1ccccc1-2 | 2% | 18%[10 µM] | -7% | -6% | -16% | -8%
COc1ccc(N2CCN(C(=O)CCNS(=O)(=O)c3ccc4c(c3)CCN4C(=O)C3CC3)CC2)cc1 | . | . | -12%[46 µM] | . | . | .
COc1cc2cc(CN(CCc3ccccc3C)C(=S)NCCCN(C)C)c(=O)[nH]c2cc1OC | 2% | -9%[10 µM] | -2% | ? | -6% | ?
CN(C)CCOC(=O)[C@@H](c1ccccc1)C1(O)CCCC1 | 1%[17.1 µM] | 5.6µM* | ? | 5%[20.9 µM] | 1% | -3%
O=C(/C=C/c1ccc(OC(F)F)cc1)OCC(=O)N1CCN(C(=O)c2ccco2)CC1 | 2% | 7%[10 µM] | -8% | 18µM* | -4% | -6%
O=S(=O)(Nc1nc2ccccc2s1)c1cnc(Cl)c(Br)c1 | . | 0%[10 µM] | . | 20µM* | -12%[9.22 µM] | .
Cc1csc(SCC(=O)NCCc2ccc(Cl)cc2Cl)n1 | 1% | -9%[10 µM] | -2% | 1% | 3% | 28µM*
SMILES | Luc counter | HTT ATP protect | LMNA splice mod | ALDH1A1 inh | HttQ103 aggreg | HPGD block
O=C(NCCCN1CCOCC1)c1cc2c(s1)CSC2 | -4% | -9%[0.074 µM] | 0%[0.0737 µM] | -5% | 15% | -25%
COCCCNC(=O)c1ccc(C(=O)NCCCOC)cc1 | 15% | -2% | 11% | 20% | 12% | -11%
C/C(=N\NC(=O)C(N)=O)c1cccc([N+](=O)[O-])c1 | 0% | . | . | 1% | 13% | .
C[C@H](N)c1nnc(SCc2c(Cl)cccc2Cl)o1 | -2% | -10% | -2% | -4% | -6% | 32µM*
Cc1ccc(NC(=O)Nc2nnc(SCC(=O)Nc3ccc(F)cc3F)s2)cc1 | . | . | 6%[46 µM] | . | . | .
CCOC(=O)/C(=C\Nc1ccc(OC(F)(F)F)cc1)Sc1ncc(C(F)(F)F)cc1Cl | -2% | 8% | -3% | 8% | -11% | -16%
Cc1ccc2nc(SCC(=O)NCc3ccco3)c(C)cc2c1 | -4% | -7%[10 µM] | -19%[46 µM] | 16µM* | -6%[9.22 µM] | .
Cc1ccc(C(=O)NC(C)c2ccccc2)o1 (configuration not stated) | 0% | -12%[10 µM] | -1% | ? | 4% | 22µM*
O=C(COC(=O)CCc1ccccc1)NC12CC3CC(CC(C3)C1)C2 | -5% | 30%[10 µM] | 3%[46 µM] | -9% | -6% | .
C=CCn1c(SCC(=O)NNC(=O)Nc2ccc(C)cc2)nnc1-c1ccccc1 | . | 19%[10 µM] | . | . | 9%[9.22 µM] | .
N#C/C(=C\c1c(N2CCCCCC2)nc2ccccn2c1=O)C(=O)NCc1ccco1 | . | -6%[10 µM] | . | 13µM* | 4%[9.22 µM] | .
CN(CC1COc2ccccc2O1)C(=O)c1ccc(N(C)C)cc1 (configuration not stated) | 6% | 1% | 2%[46 µM] | 5.6µM* | 12% | .
COC(=O)C1=C(C)N(C)C(=S)NC1c1c(OC)ccc2ccccc12 (configuration not stated) | -3% | 10%[10 µM] | . | 4% | -17% | .
CCc1cc2ccc(C)cc2nc1SCC(=O)c1ccc(NC(C)=O)cc1 | 4% | -60% | 11% | 25µM* | 1% | 8.9µM*
COc1ccc2c(c1)-c1nc(NC(=O)c3cccs3)sc1CC2 | -2% | -82% | ? | ? | ? | ?
Cc1ccc2cc(CN(Cc3ccco3)C(=O)NC3CCCCC3)c(=O)[nH]c2c1C | -2% | 16%[10 µM] | ? | ? | ? | -23%
CN1/C(=C\C(=S)NC(=O)c2ccc([N+](=O)[O-])cc2)C(C)(C)c2ccccc21 | -4% | 32%[10 µM] | -17% | 35µM* | ? | -1%
CCn1c(SCC(=O)N/N=C(\C)c2ccncc2)nnc1-c1ccccc1 | 0% | -4%[10 µM] | . | 1% | -7%[9.22 µM] | .
Cc1ccccc1CNC(=O)C1=Cc2ccccc2OC1 | . | . | 2%[46 µM] | . | . | .
